Most compounds without a hit are left out; they make up all but 2.4% or so of the library.
POLI inh – blocks human DNA polymerase iota activity; Q9UNA4; Pol iota fluorescent replication assay, 10 min; Potency, µM (series often up to 115 µM), inactives show at the highest dose activity, negative = inhibition, usual class: inhibitors; actives 1% (n = 390,000); further: potency means the concentration at half of the fitted maximal effect
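Pol iota at 10 nM preincubated 15 min with compounds at room temperature; reaction started with fluorescent substrate, 50 nM final. Fluorescence read kinetically at 0 and 10 min; buffer-only wells as negative control.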
Pol kappa inh-1 – blocks human DNA polymerase kappa activity; purified Pol kappa, fluorescent DNA synthesis assay, 10 min; Potency, µM (top dose mostly 107 µM), without a hit: at the highest dose activity, negative = inhibition, most hits filed as inhibitors; actives 0.53% (n = 400,000); further: potency means the concentration at half of the fitted maximal effect; on the % scale 0 is the no-effect control and ±100 the full control effect
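Pol kappa 10 nM + cpd, 15 min RT; start w/ substrate 50 nM final; fluorescence kinetic read, 0 and 10 min. Neg ctrl: buffer, no enzyme.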
Pol beta inh – inhibitors of human DNA polymerase beta; Pol beta primer extension/strand displacement, fluorescence kinetic; Potency, µM (series often up to 114 µM), for inactives: at the highest dose activity change, negative = inhibition, actives largely listed as inhibitors; actives 1.3% (n = 340,000); further: potency means the concentration at half of the fitted maximal effect; on the % scale 0 is the no-effect control and ±100 the full control effect
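Homogeneous kinetic assay of primer extension and strand displacement by 10 nM Pol beta, preincubated 15 min at room temperature with compound before 50 nM substrate (final) was added. Read at 0 and 10 min; four-parameter Hill fit.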
L3MBTL1 block – inhibitors of human L3MBTL1; AlphaScreen L3MBTL1–H3K9me1 peptide binding; Potency, µM (highest dose often 57.1 µM), for the others: top-dose activity, negative = inhibition, actives largely listed as inhibitors; actives 0.66% (n = 230,000); AID 485360; further: potency means the concentration at half of the fitted maximal effect; on the % scale 0 is the no-effect control and ±100 the full control effect; nearly all actives have a fitted effect of over 60% in size
Target sequence (Q9Y468 whole entry, looked up): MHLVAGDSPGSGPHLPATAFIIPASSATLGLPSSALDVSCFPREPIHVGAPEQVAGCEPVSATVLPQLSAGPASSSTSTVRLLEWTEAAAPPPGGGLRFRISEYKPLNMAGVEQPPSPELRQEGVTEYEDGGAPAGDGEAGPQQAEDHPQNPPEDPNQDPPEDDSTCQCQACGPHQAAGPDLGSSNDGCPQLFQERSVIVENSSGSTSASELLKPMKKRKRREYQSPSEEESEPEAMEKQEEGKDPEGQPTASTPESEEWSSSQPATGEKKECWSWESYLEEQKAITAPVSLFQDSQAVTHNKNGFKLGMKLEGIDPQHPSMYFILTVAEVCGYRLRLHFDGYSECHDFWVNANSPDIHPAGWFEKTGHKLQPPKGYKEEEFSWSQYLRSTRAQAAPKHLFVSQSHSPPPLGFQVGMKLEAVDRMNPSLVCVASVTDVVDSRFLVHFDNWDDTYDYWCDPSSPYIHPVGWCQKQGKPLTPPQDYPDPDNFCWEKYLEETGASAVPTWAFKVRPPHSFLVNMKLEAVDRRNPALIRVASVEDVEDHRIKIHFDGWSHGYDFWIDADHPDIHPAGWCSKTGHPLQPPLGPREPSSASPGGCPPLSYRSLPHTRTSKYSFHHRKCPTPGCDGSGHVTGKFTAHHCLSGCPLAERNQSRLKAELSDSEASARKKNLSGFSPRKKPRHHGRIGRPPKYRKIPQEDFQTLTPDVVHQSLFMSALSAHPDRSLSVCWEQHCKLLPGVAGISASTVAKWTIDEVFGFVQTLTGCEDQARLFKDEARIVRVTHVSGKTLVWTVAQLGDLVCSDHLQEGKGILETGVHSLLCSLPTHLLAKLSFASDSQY
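First, the protein-peptide complex forms for 30 min at room temperature (L3MBTL1 50 nM, biotinylated H3K9me1 peptide 75 nM). Next, compounds are pin-transferred and incubated 30 min. Finally, AlphaScreen beads are added and read after 30 min.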
Pol eta inh-1 – DNA polymerase eta (human) inhibition. Potency, µM (doses to about 114 µM), for the others: top-dose activity change, negative = inhibition, usual class: inhibitors. actives 1.2% (n = 390,000). AID 588591. Q9Y253. recombinant Pol eta, fluorescent DNA replication assay; further: potency means the concentration at half of the fitted maximal effect; on the % scale 0 is the no-effect control and ±100 the full control effect
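Pol eta at 10 nM preincubated with compounds 15 min at room temperature; reaction started with fluorescent substrate (50 nM final) and read kinetically at 0 and 10 min.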
PGK validate – TbPGK inhibition, hit validation. actives 79% (n = 500). shares compounds with Pol kappa inh-1. AID 686980. Potency, µM (doses to about 57.5 µM), for the others: at the top dose activity change, negative = inhibition, actives largely listed as inhibitors. TbPGK coupled GAPDH assay, Kinase-Glo luminescence; further: potency means the concentration at half of the fitted maximal effect; on the % scale 0 is the no-effect control and ±100 the full control effect; nearly all actives have a fitted effect of over 65% in size
Pol iota confirm – Inhibitors of human DNA polymerase iota, confirmation; Potency, µM, most hits filed as inhibitors; actives 77% (n = 1,500); Pol iota primer extension, TAMRA/BHQ fluorescence; shares compounds with Pol kappa inh-1; further: potency means the concentration at half of the fitted maximal effect
GALK confirm – confirmation of human galactokinase (GALK) inhibitors; Potency, µM (titrated, usually from 115 µM), for inactives: top-dose activity, negative = inhibition, usual class: inhibitors; actives 70% (n = 150); shares compounds with Pol eta inh-1; purified GALK, Kinase-Glo ATP depletion luminescence
GALK redox cs – generates H2O2 by redox cycling, flagging GALK artifacts; Phenol red-HRP H2O2 redox cycling, absorbance 600 nm; shares compounds with Pol eta inh-1; Potency, µM (titrated, usually from 115 µM), without a hit: top-dose activity change, negative = H2O2 signal, most hits filed as inhibitors; actives 40% (n = 150)
HEK293 tox – HEK-293 cytotoxicity, GALK inhibitor secondary; shares compounds with Pol eta inh-1; HEK-293 viability, ATP luminescence (CellTiter-Glo), 24/48 h; Potency, µM (titrated, usually from 46.1 µM), for the others: top-dose activity change, negative = cytotoxicity, hits mostly inhibitors; actives 10% (n = 170); further: potency means the concentration at half of the fitted maximal effect; on the % scale 0 is the no-effect control and ±100 the full control effect
Pol kappa inh-2 – Pol kappa (human) inhibition, cherry-pick confirmation; shares compounds with Pol eta inh-1; purified Pol-kappa, fluorescent strand-displacement substrate; Potency, µM, actives largely listed as inhibitors; actives 76% (n = 920); AID 720501; further: potency means the concentration at half of the fitted maximal effect
Pol eta inh-2 – confirmation of human DNA polymerase eta inhibitors | shares compounds with Pol eta inh-1 | Pol eta primer extension, TAMRA/BHQ fluorescence, 10 min | Potency, µM, hits mostly inhibitors | actives 64% (n = 2,600); further: potency means the concentration at half of the fitted maximal effect
Active calls of the source: *; ? = inconclusive; · = no result shown; [ ] = another dose, or the depositor's remark. The call rests on the fitted dose curve; in most records, active means well fitted curve in the direction sought with a large enough effect; inconclusive means small, poorly fitted or top-dose-only effect, or another doubt; inactive means no such curve, though single readings can be large; an effect the other way counts as inactive or inconclusive.

SMILES | POLI inh | Pol kappa inh-1 | Pol beta inh | L3MBTL1 block | Pol eta inh-1 | Pol iota confirm | Pol kappa inh-2 | Pol eta inh-2 | others
O=c1c2cccc3c2c(nn1CN1CCOCC1)-c1ccccc1-3 | -1.7% | -10.6% | 12.4% | 47.3% | 7.4% | · | · | ·
COc1cc(C2CC(=O)Oc3c2c(=O)n(C)c2ccccc32)cc(OC)c1OC (configuration not stated) | 46.1% | 0.4% | ? | 1.2% | -18.3% | · | · | ·
O=C1COc2ccc(C(=O)COC(=O)/C=C/c3ccc(Br)o3)cc2N1 | 20µM* | 17.8µM* | · | 3.55µM* | 1.58µM* | 21.2* | · | 67.5*
Cn1c(SCC(=O)Nc2cccc(C(=O)O)c2)nnc1-c1cc2cc(Br)ccc2o1 | ? | -16.5% | ? | -5.2% | ? | ? | · | ?
O=C1c2ccc3c4c(ccc(c24)C(=O)N1NC(=O)C(F)(F)F)CC3 | 22.4µM* | 17.8µM* | -1.4% | · | 79.4µM* | 42.3* | · | 16.9*
C[n+]1cccc2cccc([O-])c21 | 1.58µM* | ? | 28.2µM* | 28.2µM* | 22.4µM* | 23.8* | · | 42.6* | GALK confirm=23.7µM*;GALK redox cs=11.9µM*;HEK293 tox=4.9%
O=C(CSc1ncc2c(n1)-c1ccccc1N(Cc1ccc(Cl)cc1)S2(=O)=O)c1ccc(Cl)cc1 | 10.5% | 17.5% | -10.8% | · | -0.5% | · | · | ·
O=C(Nc1sc2c(c1C(=O)O)CCCC2)C(=O)N1CCOCC1 | 6.1% | -17.3% | -11.5% | · | -10.6% | · | · | ·
O=S(=O)(O)c1cccc(N=Nc2c(O)ccc3ccccc23)c1 | 11.3% | -10.9% | ? | · | ? | · | · | ·
COc1ccccc1NC(=O)C(Cc1ccccc1)NS(=O)(=O)c1ccc2c(c1)CCN2C(C)=O (configuration not stated) | 26.6% | -11.0% | 12.6% | · | -13.2% | · | · | ·
NC(=O)Cn1c(=O)n(Cc2ccco2)c(=O)c2c3c(sc21)CCCCC3 | ? | 25.1µM* | 10µM* | ? | 39.8µM* | ? | · | ?
COc1cc(NS(=O)(=O)c2ccc(NC(=S)NC(=O)/C=C/c3ccc(OC)c(OC)c3)cc2)ncn1 | ? | -22.2% | 17.9% | 3.9% | 31.6µM* | 37.7* | 26.7* | · | PGK validate=29.1µM*
Cc1cc(C)c(NC(=O)Nc2ccccc2)c(C)n1 | -7.6% | -4.6% | · | -0.8% | -6.1% | · | · | ·
O=C(NCc1ccc2c(c1)OCO2)c1ccc2c(c1)N(Cc1ccccc1F)C(=O)c1ccccc1S2=O (configuration not stated) | 13.5% | -7.8% | 10.7% | · | -18.8% | · | · | ·
O=C(N/N=C/c1ccc(-c2ccc(S(=O)(=O)Nc3ncccn3)cc2)o1)c1cc2ccccc2cc1O | 1.26µM* | 4.47µM* | 12.6µM* | · | 0.891µM* | 16.8* | 3.77* | 4.78* | PGK validate=?
CC1=NN(c2cccc(C(=O)O)c2)C(=O)/C1=C\C=C\c1ccco1 | 1.26µM* | 7.08µM* | 0.562µM* | 3.16µM* | -98.5% | 2.38* | · | 1.51* | PGK validate=2.91µM*
O=C(COC(=O)c1ccccc1O)Nc1ncc(Cl)cc1Cl | 39.8µM* | 35.5µM* | 6.1% | ? | 17.8µM* | ? | · | 26.9*
Cc1nc2ccccc2c(=O)n1/N=C/c1ccc(O)c(O)c1O | ? | ? | 1.58µM* | · | 2.82µM* | 1.68* | · | 2.69*
CN(C(=O)CSc1nc2ccccc2n1CC(=O)NCc1ccc(F)cc1)c1ccc(F)cc1 | 12.6% | -10.1%[60.1 µM] | 11.6% | · | -21.9% | · | · | ·
N#C/C(=C(/O)c1cc2ccccc2o1)c1nc2ccccc2s1 | 16.0% | 3.4% | 34.5% | 3.3% | -27.2% | · | · | · | GALK confirm=?;GALK redox cs=-2.1%;HEK293 tox=-7.1%
CCc1ccc(N=C2NC(=O)/C(=C/c3cc(Br)c(OCC(=O)O)c(OC)c3)S2)cc1 | 39.8µM* | ? | 15.8µM* | ? | 35.5µM* | 67* | 47.4* | 84.9*
COc1cc2cc(Oc3ccc4ccc(=O)oc4c3)c(=O)oc2cc1OC1OC(COC(=O)CC(C)(O)CC(=O)O)C(O)C(O)C1O (configuration not stated) | 50.1µM* | ? | ? | -6.5% | 35.5µM* | 67* | · | 47.8*
O=C1NC(=O)/C(=C/c2ccc(-c3cccc([N+](=O)[O-])c3)o2)S1 | ? | -2.5% | 0.5% | -0.7% | 22.4µM* | · | · | ? | PGK validate=18.3µM*
Oc1ccc(/C=N/N=C/c2ccc(O)c(O)c2)cc1O | 1.26µM* | 0.891µM* | 0.447µM* | 8.91µM* | 0.708µM* | 6.7* | 4.74* | 4.26* | PGK validate=1.3µM*
Cc1ccc(NC(=O)C(=O)c2cc(C)n(-c3ccc(F)cc3)c2C)cc1C | ? | 0.4% | 14.5% | · | -0.1% | · | · | ·
CCOc1ccccc1C(=O)NC1(C(F)(F)F)C(=O)Nc2c1c(=O)[nH]c(=O)n2-c1ccccc1 (configuration not stated) | 5.4% | -0.6% | 27.7% | · | -13.9% | · | · | ·
O=C1ON=C(c2ccccc2)/C1=C/c1ccc(-c2ccccc2[N+](=O)[O-])o1 | ? | -24.1% | -26.5% | ? | 22.4µM* | ? | · | 47.8*
O=C(COc1ccccc1C(=O)Nc1ccccc1)Nc1cccc(Cl)c1 | 0.1% | 3.5% | · | · | · | · | · | ·

Screening data (PubChem)
